Abs 340nm: compound light absorbance at 340 nm, profiling panel, artefact control, biochemical, MLSMR library, data from PS, PMK, MK assays | compound absorbance at 340 nm, fold over control | fold change at 10 µM | 65,000 tested, under 10 active;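 active = at 10 µM dose, initial 340 nm absorbance at least 2 fold that of control wells; inactive = change under 2 fold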;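 note: initial absorbance extrapolated from kinetic A340 decline of NADH oxidation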
NADH enzymes: inhibitors of PK/LDH coupling enzymes, profiling panel, artefact control, biochemical, MLSMR library | IC50, µM (top dose mostly 10 µM) | actives 0.02% (n = 65,000) | coupled PK/LDH NADH assays, four targets | AID 774, 2007;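 active = single-dose screening hits from any of four coupled enzyme assays that gave an IC50 when retested across doses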;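 note: the DPM-DC format reads NADH fluorescence rather than 340 nm absorbance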
DPM-DC inhibit: S. pneumoniae DPM-DC inhibitors, primary screen, biochemical, PK/LDH-coupled NADH fluorescence. diphosphomevalonate decarboxylase (Streptococcus pneumoniae D39). purified DPM-DC. calls only at 10 µM. actives 0.49% (n = 65,000). AID 556, 2006;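 active = the 320 compounds with the highest percent inhibition in the single-dose primary screen, excluding strongly autofluorescent ones, cut at about 32% in these data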;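 note: kinetic rate of NADH fluorescence loss reporting ADP formed by the decarboxylase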
Autofluor 339: intrinsic fluorescence of library compounds, ex339/em460 – biochemical, MLSMR library, data from DPM-DC assay, artefact control, profiling panel; compound autofluorescence, ex339/em460 nm, NADH buffer; active compounds read high; 1 = no-compound wells, NADH background; fluorescence fold increase at 10 µM; actives 5.5% (n = 65,000);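 active = at 10 µM, mean starting fluorescence two-fold or more over control wells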;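 note: signal is the first read of a kinetic run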
Spn PMK inh: S. pneumoniae PMK inhibitors, primary screen, biochemical, mevalonate pathway, pilot trial included. phosphomevalonate kinase (Streptococcus pneumoniae D39). purified PMK, PK/LDH-coupled NADH absorbance 340 nm. inhibition, % at 10 µM. actives 0.49% (n = 65,000). AID 539, 2006;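 active = top-ranked compounds by inhibition in the single 10 µM screen, taking a fixed number of the strongest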
MK inhibit: S. pneumoniae MK inhibitors, primary screen, biochemical, PK/LDH-coupled NADH absorbance; actives 0.48% (n = 65,000); purified MK, PK/LDH-coupled NADH absorbance 340 nm; inhibition, % at 10 µM; mevalonate kinase [Streptococcus pneumoniae D39]; AID 555, 2006;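 active = ranked among the strongest by inhibition in the single 10 µM screen, a fixed top-ranked set picked for dose follow-up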
Numbers stand for hits; 0 = inactive; - = no result given; + = active, no number; [ ] = dose if it differs, or a comment. This is a sample that favours compounds with a hit; in the whole collection about 6.5% have one here.

SMILES | Abs 340nm | NADH enzymes | DPM-DC inhibit | Autofluor 339 | Spn PMK inh | MK inhibit
CC(NC(=O)NC1CCCCC1)C(c1cccs1)N1CCN(C)CC1 (stereo not given) | 0 | 0 | 0 | 0 | 0 | 0
CCCn1c(CCC(=O)O)ccc1-c1ccc(OC)cc1 | 0 | 0 | - | 3.5 | 0 | 0
Cc1ccc(Nc2nc(OC(C(F)(F)F)C(F)(F)F)nc(N3CCOCC3)n2)cc1 | 0 | 0 | 0 | 0 | 0 | 0
COc1ncnc(OC)c1NC(=O)c1ccc(F)cc1 | 0 | 0 | 0 | 0 | 0 | 63
Nc1c(S(=O)(=O)c2ccccc2)c2nc3ccccc3nc2n1/N=C/c1ccco1 | 0 | 0 | 0 | 0 | 0 | 0
CCOc1ccc2nc3ccc4[nH]onc4c3c2c1 | 0 | 0 | - | 2.3 | 0 | 0
CCOC(=O)c1cc2c(=O)[nH]ccc2nc1C | 0 | 0 | - | 3.7 | 0 | 0
Nc1ccc(-c2nc3ccccc3[nH]2)cc1 | 0 | 0 | - | 2.1 | 0 | 0
N#Cc1c(N2CCOCC2)nc(-c2ccco2)c2c1CCCC2 | 0 | 0 | - | 2.3 | 0 | 0
COC(=O)c1ccc(CSc2nnc(-c3ccncc3)n2Cc2ccccc2)o1 | 0 | 0 | 0 | 0 | 0 | 0
CC1(C)Cc2c(C#N)c(NCCN3CCOCC3)nc(-c3ccco3)c2CO1 | 0 | 0 | 0 | 0 | 0 | 0
Cn1c2ccccc2c2c(C(=O)N3CCN(c4ccccn4)CC3)cn(C3CCCC3)c(=O)c21 | 0 | 0 | 0 | 0 | 0 | 0
Cc1cc(C)n(-c2nc(NCC3CCCO3)c3c4c(sc3n2)COC(C)(C)C4)n1 (stereo not given) | 0 | 0 | - | 3.72 | 0 | 0
Cn1c2ccccc2c2cnn(CC(=O)N3CCN(c4ncccn4)CC3)c(=O)c21 | 0 | 0 | 0 | 0 | 25 | 0
Brc1c(CSc2nc3ccccc3o2)nc2ncccn12 | 0 | 0 | - | 5 | 0 | 0
Cc1ccc(S(=O)(=O)c2cc3c(=O)n4ccccc4nc3n(CC3CCCO3)c2=N)cc1C (stereo not given) | 0 | 0 | +[fluoresces] | 2.2 | 0 | 0
CC(C)(C)NC(=O)CSc1ncnc2c1nnn2Cc1ccccc1Cl | 0 | 0 | 0 | 0 | 40.0 | 0
CCCCC(=O)Nc1cccc(-c2nn3c(C)nnc3s2)c1 | 0 | 0 | 0 | 0 | 0 | 0
C/C(NCc1cccnc1)=C(\C#N)C(=O)NCc1ccccc1 | 0 | 0 | 0 | 0 | 0 | 0
COc1ccc(C(=O)N2CCN(Cc3ccccc3C)CC2)cc1OC | 0 | 0 | 0 | 0 | 0 | 0
O=C(O)C1C2C=CC3(CN(Cc4ccccn4)C(=O)C13)O2 (stereo not given) | 0 | 0 | 0 | 0 | 0 | 0
Cc1cccc(N(C)C(=O)c2cc3cc4ccc(C)cc4nc3o2)c1 | 0 | 0 | 0 | 0 | 0 | 0
COc1ccccc1-n1c(N)c(C(=O)NCC2CCCO2)c2nc3ccccc3nc21 (stereo not given) | 0 | 0 | - | 2.4 | 0 | 0
O=C(NC1CCCCCCC1)c1ccccc1O | 0 | 0 | 0 | 3 | 0 | 0
Cc1ccc(S(=O)(=O)c2cc3c(=O)n4ccccc4nc3n(C)c2=N)cc1 | 0 | 0 | 0 | 0 | 0 | 0
SMILES | Abs 340nm | NADH enzymes | DPM-DC inhibit | Autofluor 339 | Spn PMK inh | MK inhibit
COc1ccc(-c2ccc(-c3noc(-c4ccccc4F)n3)c(OC)n2)cc1 | 0 | 0 | - | 3.7 | 0 | 0
O=C(Cc1cccs1)Nc1cccnc1 | 0 | 0 | 0 | 0 | 0 | 0
O=C(Nc1ccc(OC(F)(F)F)cc1)c1cnc2n(c1=O)CCS2 | 0 | 0 | 0 | 0 | 0 | 0
O=C(CN1CCN(c2ccccn2)CC1)Nc1cc(C(F)(F)F)ccc1Cl | 0 | 0 | 0 | 0 | 0 | 0
CC1(C)Cc2nc(NCCCO)c(C#N)cc2CO1 | 0 | 0 | - | 2.4 | 0 | 0
O=C(CCC1CCCC1)N1CCN(C(=O)c2cccnc2)CC1 | 0 | 0 | 0 | 0 | 0 | 0
CC1CCCN(C(=O)c2cc3c(-c4ccc(Cl)cc4)nn(C)c3s2)C1 (stereo not given) | 0 | 0 | 0 | 0 | 0 | 0
CCOC(=O)c1c(NC(=O)CSc2nnc(CNC(=O)c3ccco3)n2C)sc2c1CCC2 | 0 | 0 | 0 | 0 | 0 | 0
C=CCNS(=O)(=O)c1cccc2cc(C(=O)O)c(O)cc12 | 0 | 0 | 0 | 2.3 | 0 | 0
COc1cc(C(=O)NCCC(=O)NCCN2CCCCCC2)cc(OC)c1OC | 0 | 0 | 0 | 0 | 0 | 0
Fc1ccc2c(Cl)c(-c3nnc(-c4cccs4)o3)sc2c1 | 0 | 0 | - | 3.6 | 0 | 0
COc1cccc(C(=O)N(Cc2cc3cc(C)ccc3[nH]c2=O)CC2CCCO2)c1 (stereo not given) | 0 | 0 | 0 | 0 | 0 | 0
COc1ccc(-c2nc(C#N)c(NCc3ccccc3Cl)o2)cc1OC | 0 | 0 | - | 4 | 0 | 0
O=c1c2c3nc4ccccc4nc3n(CCN3CCOCC3)c2ncn1CCN1CCOCC1 | 0 | 0 | 0 | 0 | 0 | 0
CC1CCN(S(=O)(=O)c2ccc(S(=O)(=O)NCC(=O)C(C)(C)C)cc2)CC1 | 0 | 0 | 0 | 0 | 0 | 0
CCOC(=O)N1CCN(c2cc(C)nc3nc(C)nn23)CC1 | 0 | 0 | - | 2.1 | 0 | 0
CCCc1cc(=O)oc2cc(C)cc(OCC(=O)O)c12 | 0 | 0 | - | 3.9 | 0 | 0
COc1ccc2nc(NC(=O)c3ccc4ncsc4c3)sc2c1 | 0 | 0 | - | 2.19 | 0 | 0
CCCOc1ccc2oc(=O)c3c(c2c1)CCCN3C(=O)CN1CCN(C(=O)c2ccco2)CC1 | 0 | 0 | 0 | 3 | 0 | 0
CCn1cc(C2Nc3ccccc3C(=O)N2O)c(C)n1 (stereo not given) | 0 | 0 | 0 | 0 | 0 | 0
O=c1c2ccccc2sn1-c1ccc(S(=O)(=O)N2CCCC2)cc1 | 0 | 0 | + | 0 | 0 | 100
CCOC(=O)c1cccc(NC(=O)CN2C(=O)C3C4C=CC(C4)C3C2=O)c1 (stereo not given) | 0 | 0 | 0 | 0 | 0 | 0
CNS(=O)(=O)c1cccc(C(=O)OCc2cc(Cl)cc3c2OCOC3)c1 | 0 | 0 | 0 | 0 | 0 | 0
CC1CCc2cc(F)ccc2N1C(=O)CSc1nnc(-c2cccs2)n1C (stereo not given) | 0 | 0 | 0 | 0 | 0 | 0
COC(=O)c1cc(OC)c(OC)cc1NC(=O)Nc1ccccc1OC | 0 | 0 | - | 2.06 | 0 | 0
Cc1occc1C(=O)NC1CCCCCC1 | 0 | 0 | 0 | 0 | 0 | 0
CC(=O)Nc1ccc2oc(-c3ccccc3Br)nc2c1 | 0 | 0 | 0 | 2.16 | 0 | 0
Cc1cccn2c(=O)c3cc(C#N)c(=NC(=O)c4ccc5c(c4)OCO5)n(CC(C)C)c3nc12 | 0 | 0 | + | 2.5 | 0 | 0
CCN(CC)CCNC(=O)c1cc2c(-c3ccc(Cl)cc3)nn(C)c2s1 | 0 | 0 | - | 2.1 | 0 | 0

Assay outcomes as filed in PubChem.
